{"source": "the supplement of paper PMC8728848", "assay_in_all_cases": "glycan array binding signal (z-score within array); higher = stronger binding", "conditions_in_all_cases": "glycan notation: IUPAC condensed, linker removed", "key": {"[1]": {"molecular_target": "Fuc(a1-2)Gal(b1-3)GlcNAc(b1-2)Man(a1-3)[Fuc(a1-2)Gal(b1-3)GlcNAc(b1-2)Man(a1-6)]Man(b1-4)GlcNAc(b1-4)[Fuc(a1-6)]GlcNAc", "method_in_brief": "(§1)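 From the Consortium for Functional Glycomics database, 3228 arrays were curated, keeping only those whose protein sequence was available. Binding is given as a within-array Z-score averaged across arrays sharing a protein sequence and across linkers. Negative Z-scores can be read as non-binding.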"}, "[2]": {"molecular_target": "Fuc(a1-2)Gal(b1-3)GlcNAc(b1-3)[Fuc(a1-2)Gal(b1-3)GlcNAc(b1-6)]GalNAc", "method_in_brief": "as §1"}, "[3]": {"molecular_target": "Fuc(a1-2)Gal(b1-3)GlcNAc(b1-3)[Gal(b1-4)GlcNAc(b1-6)]Gal(b1-4)Glc", "method_in_brief": "as §1"}, "[4]": {"molecular_target": "Fuc(a1-2)Gal(b1-3)GlcNAc(b1-3)[Neu5Ac(a2-6)Gal(b1-4)GlcNAc(b1-6)]Gal(b1-4)Glc", "method_in_brief": "as §1"}, "[5]": {"molecular_target": "Fuc(a1-2)Gal(b1-3)[Fuc(a1-4)]GlcNAc(b1-2)Man(a1-3)[Fuc(a1-2)Gal(b1-3)[Fuc(a1-4)]GlcNAc(b1-2)Man(a1-3)]Man(b1-4)GlcNAc(b1-4)GlcNAc", "method_in_brief": "as §1"}, "[6]": {"molecular_target": "Fuc(a1-2)Gal(b1-4)[Fuc(a1-3)]GlcNAc(b1-3)[Neu5Ac(a2-6)Gal(b1-4)GlcNAc(b1-6)]Gal(b1-4)Glc", "method_in_brief": "as §1"}, "[7]": {"molecular_target": "Fuc(a1-2)[Gal(a1-3)]Gal(b1-3)GalNAc(b1-3)Gal(a1-4)Gal(b1-4)Glc", "method_in_brief": "as §1"}, "[8]": {"molecular_target": "Fuc(a1-2)[Gal(a1-3)]Gal(b1-4)GlcNAc(b1-2)Man(a1-3)[Fuc(a1-2)[Gal(a1-3)]Gal(b1-4)GlcNAc(b1-2)Man(a1-6)]Man(b1-4)GlcNAc(b1-4)GlcNAc", "method_in_brief": "as §1"}, "[9]": {"molecular_target": "Fuc(a1-2)[Gal(a1-3)]Gal(b1-4)GlcNAc(b1-3)[Fuc(a1-2)[Gal(a1-3)]Gal(b1-4)GlcNAc(b1-6)]GalNAc", "method_in_brief": "as §1"}, "[10]": {"molecular_target": "Fuc(a1-2)[GalNAc(a1-3)]Gal(b1-4)GlcNAc(b1-2)Man", "method_in_brief": "as §1"}, "[11]": {"molecular_target": "Fuc(a1-2)[GalNAc(a1-3)]Gal(b1-4)GlcNAc(b1-3)Gal(b1-4)GlcNAc(b1-3)Gal(b1-4)GlcNAc", "method_in_brief": "as §1"}, "[12]": {"molecular_target": "Fuc(a1-3)[Gal(b1-4)]GlcNAc(b1-2)Man", "method_in_brief": "as §1"}, "[13]": {"molecular_target": "Fuc(a1-3)[Gal(b1-4)]GlcNAc(b1-2)Man(a1-3)[Fuc(a1-3)[Gal(b1-4)]GlcNAc(b1-2)Man(a1-6)]Man(b1-4)GlcNAc(b1-4)[Fuc(a1-6)]GlcNAc", "method_in_brief": "as §1"}, "[14]": {"molecular_target": "Fuc(a1-3)[Gal(b1-4)]GlcNAc(b1-3)Gal(b1-3)[Fuc(a1-4)]GlcNAc", "method_in_brief": "as §1"}, "[15]": {"molecular_target": "Fuc(a1-3)[Gal3S(b1-4)]Glc", "method_in_brief": "as §1"}, "[16]": {"molecular_target": "Gal(a1-2)Gal", "method_in_brief": "as §1"}, "[17]": {"molecular_target": "Gal(a1-3)Gal(b1-3)GlcNAc(b1-2)Man(a1-3)[Gal(a1-3)Gal(b1-3)GlcNAc(b1-2)Man(a1-6)]Man(b1-4)GlcNAc(b1-4)GlcNAc", "method_in_brief": "as §1"}, "[18]": {"molecular_target": "Gal(a1-3)Gal(b1-3)GlcNAc(b1-6)GalNAc", "method_in_brief": "as §1"}, "[19]": {"molecular_target": "Gal(b1-3)GalNAc(b1-3)Gal", "method_in_brief": "as §1"}, "[20]": {"molecular_target": "Gal(b1-3)GlcNAc(b1-2)Man(a1-3)[Gal(b1-3)GlcNAc(b1-2)Man(a1-6)]Man(b1-4)GlcNAc(b1-4)[Fuc(a1-6)]GlcNAc", "method_in_brief": "as §1"}, "[21]": {"molecular_target": "Gal(b1-3)GlcNAc(b1-3)Gal(b1-4)GlcNAc", "method_in_brief": "as §1"}, "[22]": {"molecular_target": "Gal(b1-3)GlcNAc(b1-6)[Gal(b1-3)]GalNAc", "method_in_brief": "as §1"}, "[23]": {"molecular_target": "Gal(b1-3)GlcNAc6S", "method_in_brief": "as §1"}, "[24]": {"molecular_target": "Gal(b1-4)GalNAc(a1-3)[Fuc(a1-2)]Gal(b1-4)GlcNAc", "method_in_brief": "as §1"}, "[25]": {"molecular_target": "Gal(b1-4)GlcNAc(b1-2)Man(a1-3)[Gal(b1-4)GlcNAc(b1-2)Man(a1-6)]Man(b1-4)GlcNAc(b1-4)[Fuc(a1-6)]GlcNAc", "method_in_brief": "as §1"}, "[26]": {"molecular_target": "Gal(b1-4)GlcNAc(b1-2)Man(a1-3)[Man(a1-6)]Man(b1-4)GlcNAc(b1-4)GlcNAc", "method_in_brief": "as §1"}, "[27]": {"molecular_target": "Gal(b1-4)GlcNAc(b1-3)Gal(b1-3)GlcNAc", "method_in_brief": "as §1"}, "[28]": {"molecular_target": "Gal(b1-4)GlcNAc(b1-3)Gal(b1-4)GlcNAc(b1-3)Gal(b1-4)GlcNAc(b1-2)Man(a1-3)[Gal(b1-4)GlcNAc(b1-3)Gal(b1-4)GlcNAc(b1-3)Gal(b1-4)GlcNAc(b1-2)Man(a1-6)]Man(b1-4)GlcNAc(b1-4)[Fuc(a1-6)]GlcNAc", "method_in_brief": "as §1"}}, "note": "This excerpt belongs to a sample that is enriched for the strongest signals.", "data": [{"binder": "GS7807G-bfa-506-18-506 (Bacteroides fragilis) (protein) ASCDKFDEINTDPDATTKVTSSLLATGLLLDITSSSASKSFIYDELLAKQMAWGESMEDYQYNVFGRSGFGGYTTLINAQKMVESVSDDNVNAYDGLAHFIKAYKIFYMSMEMGDLPYEEALQGELGLVRPKYNTQKEVMNFILSDLETAYELFSTAKDFDGDPILGGSISKWKKATTAFQLKVLMHLSKKESDADLKVKERFARIVASGSLMESNEDNLQMKYADKANTVYPFHNTNTKHAGYAMLSTMLIDKFKATGDIRMFYYAKPAKAKLNEGVTADSWDAYIGTDPSLPFEQIEKAYATEQYSGFNARYTDYPSGEPVVRLGYAEQNFILAEAAVRGWISGDASAYYKKAIRAHMEFIASNTPDEEVYHHGHPITEEAIAAFLETPAIQLSGEKEEDIEKILTQRYLASFMQHPYDVYYDYRRTGYPVLPINPATNRNTMNDRLPMRWMYPKSESDYNLEHQNEALERQFGGVDDVNKLMWILQ", "values": [{"measurement": "glycan array binding signal (z-score)", "setting": "[1]", "value": 0.142}, {"measurement": "glycan array binding signal (z-score)", "setting": "[2]", "value": 3.91}, {"measurement": "glycan array binding signal (z-score)", "setting": "[3]", "value": 0.516}, {"measurement": "glycan array binding signal (z-score)", "setting": "[4]", "value": -0.857}, {"measurement": "glycan array binding signal (z-score)", "setting": "[5]", "value": 0.421}, {"measurement": "glycan array binding signal (z-score)", "setting": "[6]", "value": -0.781}, {"measurement": "glycan array binding signal (z-score)", "setting": "[7]", "value": -0.536}, {"measurement": "glycan array binding signal (z-score)", "setting": "[8]", "value": 3.93}, {"measurement": "glycan array binding signal (z-score)", "setting": "[9]", "value": 0.293}, {"measurement": "glycan array binding signal (z-score)", "setting": "[10]", "value": -0.111}, {"measurement": "glycan array binding signal (z-score)", "setting": "[11]", "value": -0.91}, {"measurement": "glycan array binding signal (z-score)", "setting": "[12]", "value": 0.315}, {"measurement": "glycan array binding signal (z-score)", "setting": "[13]", "value": 1.51}, {"measurement": "glycan array binding signal (z-score)", "setting": "[14]", "value": -0.716}, {"measurement": "glycan array binding signal (z-score)", "setting": "[15]", "value": -0.945}, {"measurement": "glycan array binding signal (z-score)", "setting": "[16]", "value": -0.863}, {"measurement": "glycan array binding signal (z-score)", "setting": "[17]", "value": 4.66}, {"measurement": "glycan array binding signal (z-score)", "setting": "[18]", "value": 1.31}, {"measurement": "glycan array binding signal (z-score)", "setting": "[19]", "value": -0.588}, {"measurement": "glycan array binding signal (z-score)", "setting": "[20]", "value": 2.73}, {"measurement": "glycan array binding signal (z-score)", "setting": "[21]", "value": -0.493}, {"measurement": "glycan array binding signal (z-score)", "setting": "[22]", "value": -0.028}, {"measurement": "glycan array binding signal (z-score)", "setting": "[23]", "value": 0.702}, {"measurement": "glycan array binding signal (z-score)", "setting": "[24]", "value": -0.448}, {"measurement": "glycan array binding signal (z-score)", "setting": "[25]", "value": 2.53}, {"measurement": "glycan array binding signal (z-score)", "setting": "[26]", "value": 1.4}, {"measurement": "glycan array binding signal (z-score)", "setting": "[27]", "value": 0.201}, {"measurement": "glycan array binding signal (z-score)", "setting": "[28]", "value": 5.99}]}]}
